Hit rate of the full screen: of about 410,000 compounds, about 7,200 (1.8%) were called active. Entries that show only a call come without a potency. Roughly 7% stayed inconclusive and do not appear here. The sample as a whole holds a higher share of actives than the screen did. Values without a mark were called inactive. The call rests on the fitted dose curve; in most records, active means well fitted activation curve with a large enough effect; inconclusive means small, poorly fitted or top-dose-only effect, or another doubt; inactive means no such curve, though single readings can be large or run the other way.

Drawing on PubChem BioAssay AID652104 (National Center for Advancing Translational Sciences (NCATS), 2013), this text covers Potency and growth rescue (activation) for 97 compounds.
Potency means the concentration at half of the fitted maximal effect.

This experiment can be described thus: qHTS of TDP-43 Inhibitors. Further: nearly all actives have a fitted effect of over 50% in size. The following applies: TDP-43 expressing yeast growth rescue, BacTiter-Glo, 24 h; series mostly up to 46.1 µM. Put shortly:
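In this qHTS, compounds that restore growth of yeast expressing TDP-43 appear as activators. Cells (OD600=0.02, galactose medium, raffinose-pregrown) are incubated with compound 24 hr at 30 deg C and growth is quantified by BacTiter-Glo.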
For the compound `COc1ccccc1CCNC(=O)c1cccn1-c1nnc(N2CCCCC2)s1`, the Potency entry was “inactive”.

On to `COc1ccc(N2CCN(S(=O)(=O)CCNC(=O)C34CC5CC(CC(C5)C3)C4)CC2)cc1`, for which the Potency was 20 µM (active). On to `CC(=O)OCC1(O)CC23CCC4c5ccoc5CCC4(C)C2CCC1C3` (configuration not stated), for which the Potency is 17.8 µM (active). Still for that read-out and setting: with `O=C(NCC(c1ccc(Cl)cc1)N1CCOCC1)c1ccccc1F` (configuration not stated) the entry was “inactive”; with `Cc1cccc(N2CCN(S(=O)(=O)c3ccc4[nH]c5c(c4c3)CCCCC5)CC2)c1C`, “inactive”; with `CCOC(=O)C1C(=O)C=C(c2ccc(OC)cc2)CC1c1ccco1` (configuration not stated), 11.2 µM (active).

With `Cc1nc(-c2ccc(F)cc2)c(CC(=O)Nc2cc(S(=O)(=O)N3CCCCC3)ccc2C)s1`, the Potency entry was “inactive”. Take `CCOC(=O)c1cc(-c2ccccc2)n(-c2cccc(C(=O)Nc3cc(OC)cc(OC)c3)c2)c1C`: the Potency result was “inactive”. On the same count and under the same terms, as for `COc1c(Cl)cc(Cl)cc1C(=O)Nc1cccc2cccnc12`, the entry is “inactive”.

Take `CC(C)(C)c1ccc(Oc2ccc(N)cc2)cc1`: the Potency is 35.5 µM (active).

Regarding `COc1ccc(NC(=O)c2cc([N+](=O)[O-])ccc2NC(=O)CNC2CCCCC2C)c(OC)c1` (configuration not stated), the Potency entry was “inactive”.

With `CN1CCN(C(CNC(=O)c2ccccc2F)c2ccc3c(c2)OCO3)CC1` (configuration not stated), the Potency result is “inactive”. In the case of `CN(C)C(CNC(=O)CCCOc1ccccc1)c1ccco1` (configuration not stated), the Potency result is “inactive”. Consider `O=C(NCc1ccc(F)cc1)c1ccc(Cn2c(SCc3ccc(F)cc3)nc3cccnc32)cc1`, for which the Potency entry was “inactive”. As to `CSC(=S)N/N=C/c1c[nH]c2ccccc12`, the Potency is 12.6 µM (active). On to `Cc1ccccc1-c1nc(SCC(=O)N(C)c2ccccc2)c2c(=O)n(C)c(=O)n(C)c2n1`, for which the growth rescue (activation) was 0% [at 9.22 µM]. In the case of `CC1(C(=O)NS(=O)(=O)c2ccc3ccccc3c2)CCN1C(=O)C1(c2ccc(Cl)cc2)CCC1` (configuration not stated), the Potency entry is “inactive”. As to `CC(C)(C)NC(=O)NC(=O)COC(=O)CCC1CCCCC1`, the Potency result is “inactive”.

As for `CCC(=O)Nc1ccc(C)cc1-c1nc2ccccc2n(Cc2ccccc2)c1=O`, the Potency result was “inactive”.

In the case of `Cc1cccc(NC(=O)c2nc(S(=O)(=O)Cc3ccccc3)ncc2Cl)c1`, the Potency is 7.08 µM (active). Take `CC(=O)OC1=C(C(C)=O)N(Cc2ccccc2)S(=O)(=O)c2ccccc21`: the Potency is 35.5 µM (active). For `CC(NC(=O)c1cc2c(=O)n3ccccc3nc2n(C(C)C)c1=N)c1ccccc1` (configuration not stated), the Potency entry is “inactive”. Regarding `CCOc1ccc(N(Cc2ccccc2)C(=O)c2nc(SCC)ncc2Cl)cc1`, the Potency result was “inactive”. With `COc1ccc(S(=O)(=O)N2CCN(C(=S)NCC3CCCO3)CC2)cc1OC` (configuration not stated), the Potency entry was “inactive”. Same read-out and setting: as for `CCN(CCCNC(=O)c1cc(Nc2ccc(OC)cc2)nc2ccccc12)c1cccc(C)c1`, the entry is “inactive”.

Take `COc1ccc(CNC(=O)c2cc3c(=O)[nH]c4ccccc4c3s2)cc1`: the Potency entry is “inactive”. Take `Cc1nc(SCC(=O)Nc2ccc(C(=O)O)cc2)n[nH]1`: the Potency entry was “inactive”.

For the compound `Cc1ccccc1CSCCNC(=O)C1CCN(S(=O)(=O)Cc2ccccc2)CC1`, the Potency entry was “inactive”. On to `Cc1ccc(Cl)cc1NC(=O)Cc1ccc(-n2c(C)nc3cccnc32)cc1`, for which the Potency result is “inactive”.

Consider `CCCC(=O)Nc1ccccc1N1CCN(C(=O)c2ccccc2)CC1`, for which the Potency result was “inactive”.

For the compound `O=[N+]([O-])c1cc(C(F)(F)F)ccc1NN=C1CCCC1`, the Potency entry is “inactive”.

Take `Cc1ccc(C)c(NC(=O)Cn2ccn(-c3ccc(F)cc3)c(=O)c2=O)c1`: the Potency result is “inactive”. `CCc1cccc(C)c1NS(=O)(=O)c1ccc(-c2cc(C)no2)s1`: the Potency entry was “inactive”. For `CCOc1ccc(-c2cc(C)n3nc(C(=O)Nc4ccc(C)c(C)c4)cc3n2)cc1`, the Potency result was “inactive”. In the case of `CC1Cc2nc(SCC(=O)Nc3ccccc3F)n(C)c(=O)c2S1` (configuration not stated), the Potency result was “inactive”.

On to `CN(C)c1cccc(C(=O)Nc2nc3ccc(S(=O)(=O)NC(C)(C)C)cc3s2)c1`, for which the growth rescue (activation) is 6.18% [at 9.22 µM]. As for `Cc1c(CNC(C)c2ccccc2)c(C(=O)O)c(C)n1Cc1c(F)cccc1Cl` (configuration not stated), the Potency entry is “inactive”. `Cc1ccc(S(=O)(=O)n2nc(-c3ccc(Cl)cc3)nc2NCc2ccccc2)cc1`: the Potency entry is “inactive”. For the compound `Cc1ccccc1OCC(=O)NCC(=O)OCC(=O)c1ccc2ccccc2c1`, the Potency result was “inactive”. For `COc1ccc(-c2nc(SCC(=O)N3CCCCC3C)n[nH]2)cc1` (configuration not stated), the Potency result was “inactive”. The same measure, in the same setting: as for `c1ccc(Cc2c(-c3ccco3)nc3c4ccccc4ccn23)cc1`, the figure is 35.5 µM (active); as for `Cc1cc(C)c(-c2n[nH]c3c2C(c2ccccc2F)N(CCO)C3=O)c(O)c1` (configuration not stated), “inactive”. Consider `O=[N+]([O-])c1ccc2c(c1)Nc1nc3ccccc3nc1N2`, for which the Potency is 22.4 µM (active). As to `CCOc1ccc(C2CC(=O)c3c([nH]c(C(=O)OCc4ccccc4)c3C)C2)cc1` (configuration not stated), the Potency entry was “inactive”. For `Cc1ccc(C(=O)Nc2ccc(OCc3cc(=O)n4c(C)csc4n3)cc2)cc1`, the Potency result is “inactive”.

Turning to `COc1cccc(C(=O)NCc2ccc3c(c2)CCN3C(=O)c2ccncc2)c1`, the Potency entry was “inactive”. The same measure, in the same setting: with `COc1cccc(-c2cnc3c(NC(C)=O)cc(-c4cccc(NC(C)=O)c4)cn23)c1` the entry was “inactive”; with `Cn1cc(S(=O)(=O)Nc2ccc(Cl)cc2Cl)c(=O)n(C)c1=O`, “inactive”; with `Cc1ccc(-c2cc(C(=O)Oc3ccccc3Cl)no2)cc1C`, “inactive”.

As for `CC(NC(=S)Nc1ccccc1)C(c1cccs1)N1CCOCC1` (configuration not stated), the Potency entry was “inactive”. Turning to `CCN(CC)C(=O)CSc1ncnc2c1cnn2-c1ccccc1`, the Potency is 15.8 µM (active).

For `CCOC(=O)c1sc(NC(=O)/C=C/c2ccc(C(C)C)cc2)c(C(=O)OCC)c1C`, the Potency entry is “inactive”.

Turning to `CN(Cc1ccccc1)c1ccc(-c2nc(-c3ccccc3)no2)cc1[N+](=O)[O-]`, the Potency result is “inactive”. As to `Cc1[nH]nc(-c2ccc(OCc3cnn(-c4ccccc4)c3)cc2O)c1Oc1ccc(Cl)cc1`, the Potency result was “inactive”.

In the case of `CCC(=O)N1N=C(c2ccc(OC)cc2)CC1c1cn(-c2ccccc2)nc1-c1cccs1` (configuration not stated), the Potency result was “inactive”. Turning to `COc1ccc2c(c1)c1ncn(Cc3ccccn3)c(=O)c1n2C`, the Potency entry is “inactive”. As to `Cc1nn(C)c2c1c(C(F)(F)F)cc(=O)n2C(C)C(=O)NCc1ccc(Cl)cc1` (configuration not stated), the Potency entry was “inactive”. On to `COc1ccc(OCc2ccc(-c3nc(C#N)c(N4CCN(c5ccccc5)CC4)o3)o2)cc1`, for which the Potency result is “inactive”.

`CCc1ccc(CN(Cc2ccco2)C(=O)COc2ccc(Cl)c(C)c2)cc1`: the Potency entry is “inactive”. Turning to `Cc1ccc(-c2ccc(CN3C(C(C)C)C(=O)N(Cc4cn(CCC5OCCCO5)nn4)CCS3(=O)=O)cc2)cc1` (configuration not stated), the Potency is 35.5 µM (active). For the compound `O=C(Nc1nnc(S(=O)(=O)N2CCCc3ccccc32)s1)c1cccc(F)c1`, the Potency entry was “inactive”. Regarding `COc1ccc(N2CCN(C(=O)C3CCCN(C(=O)c4cc5sccc5n4C)C3)CC2)cc1` (configuration not stated), the Potency entry was “inactive”. For `Cc1cc(C)c2oc(C(=O)Nc3ccc(S(=O)(=O)N4CCCCCC4)cc3)cc(=O)c2c1`, the Potency entry was “inactive”. As to `O=C(COC(=O)/C=C/c1cccc(Cl)c1)NCc1cccs1`, the Potency is 20 µM (active). For `CCOC(=O)Cc1csc(SCC(=O)NC(C)C23CC4CC(CC(C4)C2)C3)n1` (configuration not stated), the Potency is 22.4 µM (active). With `CC(=O)C1=C(C)NC(=O)NC1c1ccc2c(c1)OCO2` (configuration not stated), the Potency entry was “inactive”. Consider `CC(C)Oc1cc(F)ccc1-c1cc(C(=O)Nc2cccc(Cl)c2)[nH]n1`, for which the Potency entry is “inactive”. Regarding `Cc1n[nH]c(C)c1S(=O)(=O)N1CCCC(C(=O)NCC2COc3ccccc3O2)C1` (configuration not stated), the Potency entry was “inactive”. Same read-out and setting: as for `Cc1cc(-c2ccccc2)n2nc(-c3ccccc3)cc2n1`, the entry is “inactive”; as for `Cc1nc2ccc(C(=O)N3CCSCC3)cc2s1`, “inactive”. Consider `Cc1ccc(OCC(=O)Nc2ccc(OCc3cc(=O)n4c(C)csc4n3)cc2)cc1C`, for which the Potency result is “inactive”. For `Cc1ccccc1-n1c(SCC(=O)Nc2cccc3ccccc23)nc(O)cc1=O`, the Potency result was “inactive”. Turning to `COC(=O)CNC(c1ccccc1Cl)c1cc(Br)ccc1NC(=O)CCN1CCOCC1` (configuration not stated), the Potency is 17.8 µM (active). Consider `CCCCCCCCCCCCN1C(=O)CSC1c1cccnc1` (configuration not stated), for which the Potency was 20 µM (active). Take `Cc1ccc(/C=N/NC(=O)Cn2ccc(C(F)(F)F)n2)o1`: the Potency result was “inactive”. For `Cc1ccc(C)n1-c1nnc(N2CCC(C(=O)NCc3ccccc3Cl)CC2)s1`, the Potency entry was “inactive”.

Take `CCOC(=O)c1cc(C)sc1NC(=O)C1CCC1`: the Potency entry is “inactive”. On to `CCCCOc1ccc(NC(=O)c2cc3c(n(-c4ccc(Cl)cc4)c2=O)CCCC3=O)cc1`, for which the Potency result was “inactive”. With `Cc1ccc(-n2c3nc(=O)[nH]c(=O)c-3cc3c(Cl)cccc32)cc1`, the Potency result is “inactive”.

For the compound `CCCCN(CC)CCCNC(=O)c1nn(C)c2c1CSc1ccccc1-2`, the Potency entry was “inactive”. As for `CCC(=O)c1ccc(N2CCN(C(=O)c3cc([N+](=O)[O-])ccc3F)CC2)c(F)c1`, the Potency is 12.6 µM (active). Same read-out and setting: as for `O=C(OCc1ccc(-c2ccccc2)cc1)c1cccc(O)c1`, the entry is “inactive”; as for `Cc1ccccc1S(=O)(=O)NC(=O)C1(C)CCN1C(=O)Cc1ccc(Cl)cc1Cl` (configuration not stated), “inactive”.

Turning to `COc1ccccc1CN1CCC(CNC(=O)c2cnn(-c3cccc(Cl)c3)c2C2CCN(C(=O)OC(C)(C)C)CC2)CC1`, the Potency result is “inactive”. For the compound `Nc1c(-c2cccc(Cl)c2)cnn1-c1cccc([N+](=O)[O-])c1`, the Potency is 10 µM (active). As to `Cc1ccccc1-n1nnnc1SCCCC(=O)c1ccc(F)cc1`, the Potency was 35.5 µM (active).

Consider `O=C(c1cccc2ccccc12)N1CCN(c2ccccc2F)CC1`, for which the Potency is 12.6 µM (active). As for `Cc1ccccc1Cn1c(C)c(C(=O)NCc2cccc(C(F)(F)F)c2)sc1=O`, the Potency result was “inactive”. `Cc1ccc(-c2nn3c(=O)cc(CN4CCN(C(=O)Nc5cccc(C(F)(F)F)c5)CC4)nc3s2)cc1`: the Potency result is “inactive”. On to `COc1ccc(CCN2C(=O)c3oc4cc(C)cc(C)c4c(=O)c3C2c2ccccc2F)cc1OC` (configuration not stated), for which the Potency result is “inactive”. As to `Cc1c(Cl)cccc1NC(=O)Cn1cc(C(=O)c2cccs2)c2ccccc21`, the Potency result was “inactive”.

Consider `COc1ccc(-c2cc(C(=O)NCc3cc(OC)c(OC)c(OC)c3)[nH]n2)cc1`, for which the Potency result is “inactive”. As to `CCn1c(=O)c(=O)n(CC)c2cc(N3CCCCC3)c(NC(=O)c3cccc(F)c3)cc21`, the Potency result was “inactive”. Still for that read-out and setting: with `O=C(Cn1cc(SCc2cccc(Cl)c2)c2ccccc21)N1CCCCC1` the entry was “inactive”; with `COc1ccc(-c2nc3cnccn3c2NC(C)(C)CC(C)(C)C)cc1O`, “inactive”. On to `N/C(=N\OC(=O)CCn1cccc(C(F)(F)F)c1=O)c1ccc(OC(F)(F)F)cc1`, for which the Potency entry was “inactive”. On to `Cc1ccc(NC(=O)Cn2c(=O)n(-c3ccccc3)c(=O)c3c4c(sc32)CCCC4)cc1`, for which the Potency result was “inactive”.
